Over roughly 8,300 sequences, “log2 fold change of degron read counts, EGFP-low vs EGFP+ sorted cells (limma voom), compound-induced degradation” has its median near -1.1; the highest 2% begin near 3.2. For the sample, the highest values were picked, then their nearest neighbours and some sequences at random.
T1: CRBN, Q96SW2
T1 chain: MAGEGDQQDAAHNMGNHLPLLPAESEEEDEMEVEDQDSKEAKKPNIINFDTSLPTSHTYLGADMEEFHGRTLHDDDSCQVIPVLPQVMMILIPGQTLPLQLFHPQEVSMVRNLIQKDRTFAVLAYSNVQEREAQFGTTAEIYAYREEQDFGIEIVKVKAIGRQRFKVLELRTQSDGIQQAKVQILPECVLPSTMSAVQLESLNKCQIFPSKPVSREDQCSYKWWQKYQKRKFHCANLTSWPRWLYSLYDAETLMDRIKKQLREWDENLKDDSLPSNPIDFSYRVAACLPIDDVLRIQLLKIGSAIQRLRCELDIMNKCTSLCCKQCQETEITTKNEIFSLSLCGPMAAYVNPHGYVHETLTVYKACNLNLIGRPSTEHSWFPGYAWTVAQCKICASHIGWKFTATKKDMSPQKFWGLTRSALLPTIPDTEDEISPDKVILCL

B1: 46F_47T_49N_50Q_52G_53A_54L_55F_67L_, Q9UKT9 (peptide)
chain: FTCNQCGALFTQKGNLLRHIKL
B2: 46F_47R_49E_50I_52G_53R_54W_55F_67L_, Q9UKT9 (peptide)
chain: FRCEICGRWFTQKGNLLRHIKL
B3: 46F_47F_49P_50I_52G_53H_54A_55F_67L_, Q9UKT9 (peptide)
chain: FFCPICGHAFTQKGNLLRHIKL
B4: 46F_47H_49N_50Q_52G_53A_54C_55F_67L_, Q9UKT9 (peptide)
chain: FHCNQCGACFTQKGNLLRHIKL
B5: 46L_47R_49N_50Q_52G_53F_54L_55C_67L_, Q9UKT9 (peptide)
chain: LRCNQCGFLCTQKGNLLRHIKL
B6: 46F_47L_49S_50V_52G_53H_54V_55F_67L_, Q9UKT9 (peptide)
chain: FLCSVCGHVFTQKGNLLRHIKL
B7: 46F_47F_49E_50Q_52G_53A_54A_55F_67L_, Q9UKT9 (peptide)
chain: FFCEQCGAAFTQKGNLLRHIKL
B8: 46F_47T_49N_50Q_52G_53A_54M_55F_67L_, Q9UKT9 (peptide)
chain: FTCNQCGAMFTQKGNLLRHIKL
B9: 46F_47W_49P_50Q_52G_53A_54R_55F_67L_, Q9UKT9 (peptide)
chain: FWCPQCGARFTQKGNLLRHIKL
B10: 46F_47G_49E_50V_52G_53A_54Q_55F_67L_, Q9UKT9 (peptide)
chain: FGCEVCGAQFTQKGNLLRHIKL
B11: 46F_47T_49E_50V_52G_53A_54Q_55F_67L_, Q9UKT9 (peptide)
chain: FTCEVCGAQFTQKGNLLRHIKL
B12: 46F_47F_49E_50V_52G_53A_54Q_55F_67L_, Q9UKT9 (peptide)
chain: FFCEVCGAQFTQKGNLLRHIKL
B13: 46F_47C_49N_50Q_52G_53R_54E_55F_67L_, Q9UKT9 (peptide)
chain: FCCNQCGREFTQKGNLLRHIKL
B14: 46F_47Y_49D_50V_52G_53A_54I_55F_67L_, Q9UKT9 (peptide)
chain: FYCDVCGAIFTQKGNLLRHIKL
B15: 46L_47Y_49E_50I_52G_53F_54W_55C_67L_, Q9UKT9 (peptide)
chain: LYCEICGFWCTQKGNLLRHIKL
B16: 46F_47F_49E_50I_52G_53A_54G_55F_67L_, Q9UKT9 (peptide)
chain: FFCEICGAGFTQKGNLLRHIKL
B17: 46F_47T_49E_50I_52G_53A_54G_55F_67L_, Q9UKT9 (peptide)
chain: FTCEICGAGFTQKGNLLRHIKL
B18: 46F_47N_49E_50Q_52G_53A_54G_55F_67L_, Q9UKT9 (peptide)
chain: FNCEQCGAGFTQKGNLLRHIKL
B19: 46F_47R_49E_50I_52G_53A_54G_55F_67L_, Q9UKT9 (peptide)
chain: FRCEICGAGFTQKGNLLRHIKL
B20: 46F_47N_49E_50I_52G_53A_54G_55F_67L_, Q9UKT9 (peptide)
chain: FNCEICGAGFTQKGNLLRHIKL
B21: 46F_47A_49E_50I_52G_53A_54G_55F_67L_, Q9UKT9 (peptide)
chain: FACEICGAGFTQKGNLLRHIKL
B22: 46F_47H_49E_50I_52G_53A_54G_55F_67L_, Q9UKT9 (peptide)
chain: FHCEICGAGFTQKGNLLRHIKL
B23: 46F_47D_49E_50I_52G_53A_54G_55F_67L_, Q9UKT9 (peptide)
chain: FDCEICGAGFTQKGNLLRHIKL
B24: 46F_47I_49E_50I_52G_53A_54G_55F_67L_, Q9UKT9 (peptide)
chain: FICEICGAGFTQKGNLLRHIKL

Molecular target: T1, CRBN, Q96SW2
Assay: log2 fold change of degron read counts, EGFP-low vs EGFP+ sorted cells (limma voom), compound-induced degradation; higher = more compound-induced degradation of the degron-EGFP fusion; degrons are variants of IKZF1/3 zinc finger 2; compound dose not given here
Details: Jurkat, 18 h
[1] = compound: compound 19 (5-tert-butyl-thalidomide)
[2] = compound: compound 22 (5-morpholino-thalidomide)
[3] = compound: compound 33 (diphenyl IMiD analogue)
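Further: pooled lentiviral library of zinc finger degron-EGFP fusions in mCherry-positive Jurkat cells, FACS-sorted after compound exposure, with degron abundance counted by next-generation sequencing.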

Sequence	log2 fold change of degron read counts [1]	log2 fold change of degron read counts [2]	log2 fold change of degron read counts [3]	log2 fold change of degron read counts (compound: thalidomide)
B1	-2.64	-2.95	-1.35	-2.16
B2	-2.31	-2.38	-1.89	0.776
B3	-0.981	-1.5	-0.604	-1.29
B4	-1.49	-1.87	-1.86	-2.37
B5	-1.18	-1.92	-1.55	-1.3
B6	-2.42	-2.11	-2.5	-2.18
B7	0.842	1.01	0.32	-1.11
B8	-2.5	-2.41	-1.29	-1.58
B9	0.926	3.08	0.0765	0.0591
B10	3.18	2.36	1.12	0.866
B11	-0.192	2.19	2.27	2.79
B12	3.36	3.6	2.42	1.89
B13	-3.21	-3.01	-3.16	-3.5
B14	0.745	0.688	-0.626	-1.86
B15	1.69	1.16	1.94	0.136
B16	3.51	2.9	1.61	0.677
B17	2.35	2.19	2.28	2.27
B18	-0.14	-2.54	-2.33	-2.8
B19	2.78	1.83	2.46	1.7
B20	3.46	0.722	-0.0429	-0.254
B21	3.75	1.86	0.304	0.339
B22	3.51	1.13	1.93	-0.622
B23	1.89	-1.13	-0.599	-0.0656
B24	0.51	2.54	1.87	2.76
